{"source": "the supplement of paper PMC10681739", "data": [{"molecular_target": "T1, ETS1 (UniProt P14921)", "T1 sequence": "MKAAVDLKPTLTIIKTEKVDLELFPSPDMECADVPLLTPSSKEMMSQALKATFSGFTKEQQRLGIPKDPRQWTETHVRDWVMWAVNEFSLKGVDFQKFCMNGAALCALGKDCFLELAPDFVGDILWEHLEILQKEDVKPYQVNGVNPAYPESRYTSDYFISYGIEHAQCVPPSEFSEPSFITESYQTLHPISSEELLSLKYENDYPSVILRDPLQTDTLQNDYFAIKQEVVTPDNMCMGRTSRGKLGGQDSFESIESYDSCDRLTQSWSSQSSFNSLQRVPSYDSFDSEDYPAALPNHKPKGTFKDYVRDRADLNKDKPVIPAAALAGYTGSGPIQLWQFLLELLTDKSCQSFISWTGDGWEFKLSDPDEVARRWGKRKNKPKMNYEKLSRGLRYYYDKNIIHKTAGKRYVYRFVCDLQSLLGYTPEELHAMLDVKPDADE", "assay": "ETS1 binding intensity (PBM fluorescence), ETS1 alone (arbitrary fluorescence units); higher = stronger binding", "conditions": "ETS1 concentration 1 nM; RUNX1 concentration 0 nM", "description": "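Cooperative genomic-context PBM: 36-bp genomic probes with neighbouring ETS1 and RUNX1 sites, double-stranded on Agilent 4x180k arrays. Full-length recombinant human ETS1 (1 nM) was incubated alone or with RUNX1 (25 nM) and detected with anti-ETS1 antibody plus Alexa488 secondary. Value is the median fluorescence intensity over 4 replicate spots; the ETS1+RUNX1 data were normalised to the ETS1-only data using probes without RUNX1 sites. The 36-bp variable region sits on the array probe with constant linker/primer flanks that are not printed.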", "values": [{"sequence": "TGAGGAAGTGTAAGTCACAATAAGAAGCCACATATA", "ETS1 binding intensity": 564}, {"sequence": "AAAATTAAAGCAGGAAGTAATCAACCACATCAAATG", "ETS1 binding intensity": 3130}, {"sequence": "CGGCTGGCAGGAAGTGGCCACTTGAACCGCAGATGC", "ETS1 binding intensity": 4480}, {"sequence": "GACATGCTCCGGAAGCTTGAGGTTTTAACGTTAAGG", "ETS1 binding intensity": 2040}, {"sequence": "CCCGCGACACAAGGCGGATGTGGTACCCTCACTTGT", "ETS1 binding intensity": 3250}, {"sequence": "AGCCACGGACTTCCGCCTACAGGTCGCCGCAGGTCC", "ETS1 binding intensity": 701}, {"sequence": "GGGCCCGGGCCAGGAAGTGGTTTTGCAGAGGTGTTT", "ETS1 binding intensity": 4630}, {"sequence": "TATTCAGGCTTCCGGGTGATGTTTGTGGCCACCCGG", "ETS1 binding intensity": 3800}, {"sequence": "TCAAGTTTGGTAACAGGATGTGGTAGGAGGAACACA", "ETS1 binding intensity": 8320}, {"sequence": "AAACATCATAGGAAGTGGATTTTGTGGTGAGAGACA", "ETS1 binding intensity": 1160}, {"sequence": "CCACTCCCAGCTCCATCCTGTGGGTAGAACTCAGTG", "ETS1 binding intensity": 477}, {"sequence": "GATGGTGTCTTTTGGGGATGTGGGTTTGGGGGATGG", "ETS1 binding intensity": 564}, {"sequence": "GCTTCGTTTCCCGCCGGGGCTCACCGCGCCCCCCTA", "ETS1 binding intensity": 621}, {"sequence": "ACCAGAACAGGAAATGTTAGTGGTTGAGTTAACGGT", "ETS1 binding intensity": 3760}, {"sequence": "TGAAGTTGGTGTTTTCCGGGGGCGGTTTTTCCATTG", "ETS1 binding intensity": 504}, {"sequence": "GATTAAGAGGAAGTGTGTGTGATTATTACCGCTGGA", "ETS1 binding intensity": 1310}, {"sequence": "TAGCAGGAAGCCGATTCGCCCTATATGCAACCACTT", "ETS1 binding intensity": 549}, {"sequence": "GCGGGCAGGATCTTCCTGTGGTTTGCCTTGCCCACT", "ETS1 binding intensity": 388}, {"sequence": "GTCGGAAGTGGCCGTGAGCCCAAGCCGCGGTCCCGG", "ETS1 binding intensity": 480}, {"sequence": "CAGTGCCAGCCGGAACTTGTGGTTCGGACCGTGGGT", "ETS1 binding intensity": 882}, {"sequence": "GCACGCCATCGAGGAAGTGGGTTTACTGTGTATTTC", "ETS1 binding intensity": 916}, {"sequence": "AACAGGCAAAGGACAGGATGTGGTGAGCGTCGGCCC", "ETS1 binding intensity": 4150}, {"sequence": "GTCCCCTCCCCAGGATGTGGCCACCCGCTAGAGCAT", "ETS1 binding intensity": 1030}, {"sequence": "AATCCAACACTTCCTCCTCCACCGCAGAAAGGCAAC", "ETS1 binding intensity": 518}, {"sequence": "TTGGTGACCTCTTCCTGTCCGCTGTGGTGTTGTTAC", "ETS1 binding intensity": 1080}, {"sequence": "GGCACCGGAAGTAGAGCTGCCCCTAGTTGCGGCAGT", "ETS1 binding intensity": 9240}, {"sequence": "TGAGCCCTACTTCCGGTGGTGCTGTGGTCTGCCCCT", "ETS1 binding intensity": 10700}, {"sequence": "GCCTGTGGAGTTGCAGGATGTGGTTGGCGAAAAGAA", "ETS1 binding intensity": 2130}, {"sequence": "ACACCCCAGGAAGTGGCAGAGACCACAACAAGTCAG", "ETS1 binding intensity": 704}, {"sequence": "AAAGAGAAAGGAAACAAAGTATAGCACCACAGTGAG", "ETS1 binding intensity": 475}, {"sequence": "ACTTACTTCCCGACGTCACAGCCACCGAAACCACAG", "ETS1 binding intensity": 468}, {"sequence": "GACTTCCTGTTGAAGATTGGCCTCTGCGGTACCACG", "ETS1 binding intensity": 951}, {"sequence": "GAAGCAGACAGGAAGTGGGTCTGAGCGGTGGAGGGA", "ETS1 binding intensity": 7670}, {"sequence": "GGGTCGCGGCCTTCCGGCGAACGCGGTTACCGTGGA", "ETS1 binding intensity": 555}, {"sequence": "CTCGTGCGTCACTTCCGCCCCGCAGACCCGCCCACT", "ETS1 binding intensity": 2410}, {"sequence": "TACGGGAACTTCCTTTTCTTGTGGTGTGGCCGGGTC", "ETS1 binding intensity": 571}, {"sequence": "CCCCACCCAGACAGGAAACTGTGGCTTCTATCAGAT", "ETS1 binding intensity": 3020}, {"sequence": "GGGGTCAGGAAATGGGTGTGCCGCGGGTAAGGCGCT", "ETS1 binding intensity": 949}, {"sequence": "AACAGTCACATCCGGGGCCGAGAGGAACCGCGAACG", "ETS1 binding intensity": 1100}, {"sequence": "GAGAGGAGGATGTTGTCAGATACCCACAAATGAGAA", "ETS1 binding intensity": 566}]}]}
